From PubChem BioAssay
ssDAF-12 act: activates DAF-12 receptor from parasite S. stercoralis; HEK293 ssDAF-12/GRIP1 lit1-tk-luc reporter, luminescence; % of 3 µM dafachronic acid response; activation, % at 6.8 µM; hit rate 1% among 370,000; AID 652126;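 active means activation above the mean over all tested compounds plus 3 SD, cut at about 0.9% in these data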;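 further: 0% = DMSO-only wells and 100% = 3 µM delta7-dafachronic acid wells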
DAX1 inh-1: blocks DAX1 repression of SF-1 activated StAR promoter | hit rate 1.1% among 370,000 | HEK293T StAR-luciferase reporter, SF-1/DAX-1 repression relief | inhibition, % at 6.8 µM;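 active means inhibition above the mean over all tested compounds plus 3 SD, cut at about 3.6% in these data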;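 further: 0% = DAX-1 cells with DMSO and 100% = cells lacking DAX-1 with DMSO; higher inhibition means more luminescence from relief of DAX-1 repression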
Wee1 stabilizer: blocks degradation of human Wee1 kinase; P30291; HeLa Luc-Wee1K328M stability, luciferase luminescence; 100% = proteasome inhibitor MG132 effect; reporter increase, % at 5 µM; hit rate 1.2% among 220,000;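 active means activation above the mean of all tested compounds plus 3 SD, set per screening run, cut at about 8.8% in these data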;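 further: cells exposed to compound for 20 h before luminescence read; 0% = DMSO alone and 100% = MG132 at 30 µM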
Target sequence (P30291 whole entry K328M): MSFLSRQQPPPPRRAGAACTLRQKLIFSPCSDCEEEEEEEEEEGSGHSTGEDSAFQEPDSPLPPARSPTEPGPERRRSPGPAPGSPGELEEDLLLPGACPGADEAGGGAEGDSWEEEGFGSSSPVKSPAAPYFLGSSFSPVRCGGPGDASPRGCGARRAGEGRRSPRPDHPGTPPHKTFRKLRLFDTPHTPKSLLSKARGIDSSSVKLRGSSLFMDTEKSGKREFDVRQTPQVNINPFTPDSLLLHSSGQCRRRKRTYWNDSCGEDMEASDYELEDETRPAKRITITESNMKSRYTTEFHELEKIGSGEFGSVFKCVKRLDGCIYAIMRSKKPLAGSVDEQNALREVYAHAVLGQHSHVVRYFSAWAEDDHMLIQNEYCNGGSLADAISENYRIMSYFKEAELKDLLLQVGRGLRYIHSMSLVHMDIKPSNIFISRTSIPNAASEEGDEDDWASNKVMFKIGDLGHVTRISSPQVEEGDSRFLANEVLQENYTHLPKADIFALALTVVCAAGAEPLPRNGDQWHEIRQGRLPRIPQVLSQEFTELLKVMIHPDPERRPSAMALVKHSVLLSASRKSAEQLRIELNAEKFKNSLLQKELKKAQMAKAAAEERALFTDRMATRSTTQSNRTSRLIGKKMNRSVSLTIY
DAX1 inh-2: NR0B1 (DAX1) inhibition; P51843; HEK293 Gal4-DAX1 luciferase reporter, luminescence; inhibition, % at 6.75 µM; hit rate 0.99% among 340,000;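 active means inhibition above the mean over all tested compounds plus 3 SD, cut at about 4.2% in these data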;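 further: 0% = DAX1-transfected cells with DMSO and 100% = empty-vector control cells with DMSO; inhibition shows as a rise in luminescence from relieved DAX1 repression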
hcDAF-12 act: activators of H. contortus DAF-12 nuclear receptor | activation, % at 6.8 µM | HEK293 hcDAF-12 lit1-tk-luc reporter, luminescence; 0% DMSO, 100% Δ7-dafachronic acid | hit rate 1.4% among 370,000;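 active means activation above the mean of all tested compounds plus 3 SD, cut at about 5.5% in these data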;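 further: 100% = response to 3 µM Δ7-dafachronic acid high control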
hgDAF-12 ag: agonists of H. glycines DAF-12 nuclear receptor | HEK293 GAL4-hgDAF12 UAS-luciferase reporter, agonist luminescence; normalized to butyrate control | activation, % at 6.8 µM | hit rate 1.8% among 370,000 | AID 687014;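 active means activation above a cutoff set at the mean of all screened compounds plus 3 SD, cut at about 10% in these data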;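 further: 0% = DMSO wells and 100% = sodium butyrate wells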
Starred values were filed as active, the others as inactive. Sampled rows, rich in hits. Any-hit rate of the full collection: about 4.6%.

How did COc1ccccc1NC(=S)N1CC(C)OC(C)C1 (centres undefined) do in these assays?
ssDAF-12 act: -2; DAX1 inh-1: 0; Wee1 stabilizer: 0; DAX1 inh-2: 4.6*; hcDAF-12 act: -1; hgDAF-12 ag: -2

What do the screens show for `O=C(NNC(=O)C1CC1c1ccccc1)c1cccc([N+](=O)[O-])c1` (centres undefined)?
ssDAF-12 act: 0; DAX1 inh-1: 0; Wee1 stabilizer: 11*; DAX1 inh-2: -1; hcDAF-12 act: 0; hgDAF-12 ag: 1

What do the screens show for `CC(C)(C)C(=O)NC(=S)Nc1ccccc1C(N)=O`?
ssDAF-12 act: -1; DAX1 inh-1: 0; Wee1 stabilizer: 11*; DAX1 inh-2: -1; hcDAF-12 act: 1; hgDAF-12 ag: 1

How did C=CCN1[C@@H](C)COc2cc(N3CCSCC3)ccc2S1(=O)=O do in these assays?
ssDAF-12 act: -2; DAX1 inh-1: -1; hcDAF-12 act: -2; hgDAF-12 ag: 0

How did CN(C(=O)c1cccc(NC(=O)Cc2ccc(NC(=O)C3CCCN(C(=O)C4CCC4)C3)cc2)c1)C1CCC1 (centres undefined) do in these assays?
ssDAF-12 act: 1.3*; DAX1 inh-1: -1; DAX1 inh-2: -1; hcDAF-12 act: -2; hgDAF-12 ag: -2

Results for Cc1cccc(NC(=O)C2CCCN(c3nnc(-n4cccc4)s3)C2)c1C (centres undefined) ?
ssDAF-12 act: -1; DAX1 inh-1: 0; hcDAF-12 act: -1; hgDAF-12 ag: 2

Results for Cc1cccc(C=NNc2cc(C)c3cccc(C)c3n2)n1 ?
ssDAF-12 act: 1; DAX1 inh-1: 1; hcDAF-12 act: 4; hgDAF-12 ag: 12*

What do the screens show for `O=C(NCc1ccccc1F)C1CCC(CNS(=O)(=O)c2cccc3cccnc23)CC1` (centres undefined)?
ssDAF-12 act: -1; DAX1 inh-1: -1; hcDAF-12 act: 0; hgDAF-12 ag: -1

How did COc1ccc(-c2noc(Cc3ccccc3OC)n2)cc1 do in these assays?
ssDAF-12 act: -1; DAX1 inh-1: 0; Wee1 stabilizer: 8.9*; DAX1 inh-2: 0; hcDAF-12 act: -1; hgDAF-12 ag: 3

How did Nc1nc(NCc2cccs2)nn1-c1ccccc1 do in these assays?
ssDAF-12 act: -1; DAX1 inh-1: 1; Wee1 stabilizer: -3; DAX1 inh-2: 0; hcDAF-12 act: 2; hgDAF-12 ag: 6

Results for CCOC(=O)[C@]12CCCC=C1N(CCCOC)C(=O)[C@@H]2CC(=O)N1CCC(c2ccccc2)CC1 ?
ssDAF-12 act: -1; DAX1 inh-1: -1; hcDAF-12 act: -3; hgDAF-12 ag: 3

How did CC(/C=C1\SC(=S)N(CCCC(=O)Nc2ccc(C(=O)O)cc2)C1=O)=C\c1ccccc1 do in these assays?
ssDAF-12 act: -1; DAX1 inh-1: 1; Wee1 stabilizer: -3; DAX1 inh-2: 0; hcDAF-12 act: -1; hgDAF-12 ag: 0

How did COc1ccc(C(=O)CC(=O)c2ccccc2)cc1 do in these assays?
ssDAF-12 act: 0; DAX1 inh-1: 1; hcDAF-12 act: 4; hgDAF-12 ag: 11*

What do the screens show for `COc1ccc(Cl)cc1N1C(=O)CC(Sc2ccccc2N)C1=O` (centres undefined)?
ssDAF-12 act: 1.6*; DAX1 inh-1: 0; Wee1 stabilizer: -3; DAX1 inh-2: 1; hcDAF-12 act: -1; hgDAF-12 ag: 3

Results for COc1cccc(/C=C2\CC3(OC(=O)c4ccc(Cl)cc4)CCCN2C3)c1 (centres undefined) ?
ssDAF-12 act: 0; DAX1 inh-1: 0; hcDAF-12 act: 3; hgDAF-12 ag: 3

How did Cc1oc(C(=O)O)cc1COc1cccc2ccccc12 do in these assays?
ssDAF-12 act: -1; DAX1 inh-1: 0; DAX1 inh-2: 4; hcDAF-12 act: 1; hgDAF-12 ag: 0

How did Cc1cn([C@H]2C[C@H](O)[C@@H](CCC(=O)NCc3cccc4ccccc34)O2)c(=O)[nH]c1=O do in these assays?
ssDAF-12 act: -1; DAX1 inh-1: -1; hcDAF-12 act: 0; hgDAF-12 ag: -2
